# KB-3-1 tox: kills parental KB-3-1 adenocarcinoma cells | KB-3-1 viability, CellTiter-Glo ATP luminescence, 72 h | Potency, µM (series often up to 46.1 µM), usual class: cytotoxic | actives 1.4% (n = 400,000) | AID 1347075; note: nearly all actives have a fitted effect of over 60% in size
#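 Cytotoxicity measured as CellTiter-Glo luminescence after 72 h at 37 C. Compound titrations were pinned onto drug-naive KB-3-1 parental adenocarcinoma cells grown in DMEM with 10% FBS, and normalized data fitted to concentration-response curves.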
# Giardia kill: Giardia lamblia killing | Giardia lamblia trophozoite viability | activity change, % at 7.66 µM, hits read low | actives 0.15% (n = 340,000); in the data active = activity change below about -80%; inconclusive = between about -30% and that limit;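 note: parasites exposed to compound for two days anaerobically before the ATP read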
#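 Giardia trophozoites, 100 cells per well, were exposed to compounds for 48 hrs at 37 deg C under anaerobic conditions; viability was then read as ATP content by bioluminescence after 15-30 min at room temperature.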
# MCF10A rereplic: induces DNA re-replication in MCF 10a normal breast cells; Potency, µM (highest dose often 46.1 µM), most hits filed as activators; MCF 10A DNA re-replication, Hoechst nuclear intensity, 48 h; actives 2.9% (n = 350,000); note: nearly all actives have a fitted effect of over 50% in size
# S-ASM inh: inhibitors of human secretory acid sphingomyelinase; actives 0.006% (n = 340,000); AID 504937; placental ASM, HMU-PC fluorogenic substrate, 60 min; Potency, µM (titrated, usually from 57.5 µM), hits mostly inhibitors; P17405
# Target sequence (P17405 47-631 limits assumed): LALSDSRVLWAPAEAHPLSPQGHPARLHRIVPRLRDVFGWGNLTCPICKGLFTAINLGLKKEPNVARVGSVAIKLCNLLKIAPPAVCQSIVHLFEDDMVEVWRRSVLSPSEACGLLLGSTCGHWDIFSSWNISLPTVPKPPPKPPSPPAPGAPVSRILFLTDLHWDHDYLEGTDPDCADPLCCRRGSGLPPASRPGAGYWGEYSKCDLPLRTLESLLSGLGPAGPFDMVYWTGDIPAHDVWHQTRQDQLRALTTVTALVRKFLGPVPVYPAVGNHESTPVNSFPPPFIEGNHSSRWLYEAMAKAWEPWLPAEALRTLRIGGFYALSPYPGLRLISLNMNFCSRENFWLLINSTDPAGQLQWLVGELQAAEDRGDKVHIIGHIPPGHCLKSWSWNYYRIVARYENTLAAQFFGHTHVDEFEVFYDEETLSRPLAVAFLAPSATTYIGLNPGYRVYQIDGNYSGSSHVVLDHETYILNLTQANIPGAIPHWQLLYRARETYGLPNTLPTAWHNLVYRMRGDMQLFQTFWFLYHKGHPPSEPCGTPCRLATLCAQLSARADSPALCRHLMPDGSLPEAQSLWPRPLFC
#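 Fluorescence read-out (Ex 386 nm, Em 447 nm) after stopping the reaction at pH 10. Enzyme: ASM from human placenta; substrate HMU-PC0, 9 uM final; 60 min, 37 °C. Compound preincubation 10 min, ambient temperature.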
# SW480 rereplic: induces DNA re-replication in SW480 colon adenocarcinoma cells. actives 1.8% (n = 340,000). Potency, µM (doses to about 46.1 µM), usual class: activators. AID 624297. SW480 DNA re-replication, Hoechst DNA content imaging, 48 h; note: nearly all actives have a fitted effect of over 55% in size
#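 250 cells/well; 23 nL cpd via pin tool; 48 hr, 37 C, 5% CO2; Hoechst 40 min; imager read of total nuclear intensity, ex 405/em 500-530 nm.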
# KB-V1 cytotox: KB-V1 MDR subline cytotoxicity. KB-V1 MDR cells viability, CellTiter-Glo, 72 h. Potency, µM (top dose mostly 46.1 µM), actives largely listed as cytotoxic. actives 3.4% (n = 400,000); note: nearly all actives have a fitted effect of over 60% in size
#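 KB-V1 cells (P-gp-expressing MDR subline of KB-3-1) in phenol-red-free DMEM with 10% FBS were exposed to library compounds over a concentration series for 72 h at 37 degrees C. Viability read by CellTiter-Glo luminescence; concentration-effect curves fitted after normalization.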
# A number is an active result; - = inactive; ? = inconclusive; . = no result shown; [ ] = dose if it differs, or a comment. Most compounds without a hit are left out; they make up all but 6.9% or so of the library. Unless noted, calls come from the whole dose curve; as a rule, active = well fitted curve in the direction sought with a large enough effect; inconclusive = small, poorly fitted or top-dose-only effect, or another doubt; inactive = no such curve, though single readings can be large; an effect the other way counts as inactive or inconclusive.
SMILES,KB-3-1 tox,Giardia kill,MCF10A rereplic,S-ASM inh,SW480 rereplic,KB-V1 cytotox
CCc1ccc(CNC(=O)Cn2nc(C)n3c(cc4cc(C)ccc43)c2=O)cc1,-,.,.,.,.,-
CCOC(=O)C(CS)NCCN[C@@H](CS)C(=O)OCC (some centres undefined),.,.,-,.,-,.
CC(C)C1Cc2c(sc(NC(=S)NC(=O)c3ccccc3)c2C#N)CO1 (centres undefined),-,-,-,-,-,-
COc1ccc(S(=O)(=O)N2CCC(C(=O)NCc3cccc(OC)c3)CC2)cc1,-,-,-,-,-,-
CC1=NN(c2nc3ccccc3[nH]2)C(=O)/C1=C/N(C)C,5.8µM,?,-,-,-,?
O=C(NNc1ccccn1)C(=O)NNS(=O)(=O)c1ccc(Cl)cc1,?,-,?,-,?,18µM
O=C(NCc1cccnc1)C1CCN(c2ccc(S(=O)(=O)N3CCOCC3)cc2Cl)CC1,23.1µM,-,-,-,?,-
COc1ccccc1C(=O)NCC(=O)N1CC=C(c2ccccc2)CC1,?,-,-,-,-,16.4µM
CCC(C)(C)n1nnnc1CN1CCC(NC(=O)c2ccccc2C)CC1,-,-,-,-,-,-
CC1CC(N(C(=O)c2ccco2)c2ccccc2)c2ccccc2N1C(=O)c1ccco1 (centres undefined),-,-,-,-,?,-
CC(C)c1ccc(/C=N/n2c(COc3ccccc3)n[nH]c2=S)cc1,-,-,21µM,-,-,?
CC(=O)N1CCC2(CC1)CC(=O)c1cc(OCC(=O)N3CCOCC3)ccc1O2,-,-,-,-,20.6µM,-
COC(=O)[C@@]12C[C@@H](CC(=O)NCC34CC5CC(CC(C5)C3)C4)C(=O)N(CCc3ccc(OC)c(OC)c3)C1=CCC(C)(C)C2,?,.,.,.,.,23µM
Cc1c(Cc2ccccc2)c(=O)oc2c(O)c(O)ccc12,?,-,21µM,-,?,-
CSc1nsc(/C=C/Nc2ccc(C(=O)O)cc2)c1C#N,-,-,5.2µM,-,?,-
COC(=O)[C@]12CCCCC=C1N(Cc1ccc(Cl)cc1Cl)C(=O)[C@H](CC(=O)N1CCN(C(=O)c3ccco3)CC1)C2,?,.,.,.,.,-
CNc1cccnc1C=NNC(N)=S,?,-,-,-,0.92µM,?
COc1ccc(OC)c(CN2CCN(C(=O)[C@@H](NC(=O)c3cccc(C)c3)C(C)C)CC2)c1,-,-,?,-,-,9.2µM
COc1cc(OC)cc(C(=O)NC(C(=O)N2CCc3ccccc3C2)C(C)C)c1 (centres undefined),?,-,?,-,18µM,?
c1ccc(N2CCN(Cc3ccnc4ccccc34)CC2)cc1,16µM,-,-,-,-,-
Cc1[nH][nH]c(=O)c1C(c1ccc(-c2ccc(C(=O)O)cc2)o1)c1c(C)[nH][nH]c1=O,-,-,-,-,-,-
CCCCCCCCN1C(=O)[C@H](CC(=O)NCc2cccs2)C[C@@]2(C(=O)OC)CCCCC=C12,?,.,.,.,.,21µM
O=C(c1ccc(S(=O)(=O)c2ccccc2Cl)c([N+](=O)[O-])c1)N1CCN(Cc2ccccc2)CC1,?,-,?,-,21µM,2.3µM
CCOC(=O)[C@]12CCC=C1N(Cc1ccc3c(c1)OCO3)C(=O)[C@H](CC(=O)NCC13CC4CC(CC(C4)C1)C3)C2,?,.,.,.,.,23µM
COc1ccc2c(c1)c1nnc(SCCN3CCOCC3)nc1n2C,.,-,.,.,.,.
SMILES,KB-3-1 tox,Giardia kill,MCF10A rereplic,S-ASM inh,SW480 rereplic,KB-V1 cytotox
Cc1cccc(OCCNc2cc(N3CCN(C)CC3)ccc2[N+](=O)[O-])c1,?,-,-,-,?,16µM
Cc1ccc(NC(=O)COCc2cc(-c3cccs3)on2)cc1Cl,-,.,.,.,.,-
CCN(Cc1ccccc1)C(=O)c1ccc(CNS(=O)(=O)c2ccc(C)cc2)cc1,-,-,20.6µM,-,-,18.4µM
CCCNC(=O)Cn1ncc2c3ccccc3n(CCC)c2c1=O,-,.,.,.,.,-
O=C(O)c1cccc(N2C(=O)c3ccc(C(=O)c4cccc([N+](=O)[O-])c4)cc3C2=O)c1,-,-,-,-,-,-
Cc1ccc(C(=O)c2cn(Cc3cccc(F)c3)c3nc(C)ccc3c2=O)cc1,-,.,.,.,.,-
COc1ccccc1NC(=O)Nc1nc(CC(=O)NCc2ccccn2)cs1,-,-,?,.,12µM,-
CCOc1ccc(Cn2c3ccc(OC)cc3c3nc4ccccc4nc32)cc1OC,-,-,7.3µM,-,?,-
COc1ccc(CNc2nc(C)c([N+](=O)[O-])c(C)c2C#N)cc1,-,-,-,-,-,-
COc1ccc(C)cc1-n1nnnc1SCC(=O)Nc1cc(C)on1,-,-,-,-,-,-
CN=c1scc(-c2ccccc2F)n1/N=C/c1ccc[nH]1,-,?,?,-,-,-
COC(=O)c1sc2nc(C)cc(C)c2c1N,-,-,-,-,-,-
COc1ccc(OC)c(NS(=O)(=O)c2ccc(NC(C)=O)cc2)c1,?,-,?,-,-,21µM
Clc1ccccc1-c1nnc(COc2ccccc2)o1,-,.,.,.,.,-
COc1ccccc1N1CCN(C(=O)c2ccc3ncsc3c2)CC1,5.17µM,-,20.6µM,-,16.4µM,11.6µM
COc1ccc(CNC(=O)CCCN2C(=O)c3cccnc3Oc3ccc(Cl)cc32)cc1,-,.,.,.,.,-
COCc1ccc(-c2c(-c3ccc(OC)cc3)oc(=O)c3cc(OC)c(OC)cc23)cc1,-,-,2.6µM,-,-,-
N#CC1=C(N)Oc2cc(N)ccc2C1C1CC=CCC1 (centres undefined),?,-,6.5µM,-,16µM,6.5µM
COc1cccc(NC(=O)[C@@H]2CCCN2C(=O)C2CCN(S(=O)(=O)c3ccc(C)cc3)CC2)c1,-,-,-,-,-,18µM
O=C(c1cc2nc(-c3ccc(F)cc3)cc(C(F)(F)F)n2n1)N1CCCCC1c1cccnc1 (centres undefined),3.3µM,-,?,-,?,?
O=[N+]([O-])c1ccc(N2CCN(C(=S)NCc3ccc(Cl)cc3)CC2)cc1,-,-,-,-,?,-
O=C(CSc1nc2ccsc2c(=O)n1-c1ccc(Br)cc1)NCc1ccccc1,.,-,.,.,.,.
Cc1nn(C)cc1CNC(=O)c1cc2n(n1)C(C(F)(F)F)CC(c1cccs1)N2 (centres undefined),-,-,-,-,-,?
Cc1ccc(OCc2cc(C(=O)N(C)Cc3nccn3C)no2)cc1C,-,-,-,-,?,-
Cc1cc(Br)ccc1NC(=O)C1CCN(S(=O)(=O)c2cccc3nsnc23)CC1,-,.,.,.,.,-
COc1ccc(C(=O)/C=C/c2cc(C(=O)O)cc3c2OCOC3)c(O)c1,-,-,18µM,-,-,-

# Source: PubChem
